For one experiment, the target named is T1, ETS1 (UniProt P14921).
T1 sequence: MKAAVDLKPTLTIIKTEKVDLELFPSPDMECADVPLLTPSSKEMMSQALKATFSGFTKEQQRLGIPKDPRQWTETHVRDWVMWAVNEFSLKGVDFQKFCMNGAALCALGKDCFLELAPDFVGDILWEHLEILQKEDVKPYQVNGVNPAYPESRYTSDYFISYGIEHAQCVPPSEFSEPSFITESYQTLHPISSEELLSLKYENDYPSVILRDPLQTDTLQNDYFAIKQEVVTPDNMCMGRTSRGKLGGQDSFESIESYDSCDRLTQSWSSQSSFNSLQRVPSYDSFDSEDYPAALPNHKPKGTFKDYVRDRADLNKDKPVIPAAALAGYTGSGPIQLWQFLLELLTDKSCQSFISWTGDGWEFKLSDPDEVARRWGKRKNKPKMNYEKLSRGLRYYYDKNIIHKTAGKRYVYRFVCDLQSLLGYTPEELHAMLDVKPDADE
Briefly: ETS1 binding intensity (PBM fluorescence) in presence of RUNX1, normalised to ETS1-only experiment (arbitrary fluorescence units); higher = stronger binding. Particulars: ETS1 concentration 1 nM; RUNX1 concentration 25 nM.
RUNX1, sequence (Q01196 whole entry): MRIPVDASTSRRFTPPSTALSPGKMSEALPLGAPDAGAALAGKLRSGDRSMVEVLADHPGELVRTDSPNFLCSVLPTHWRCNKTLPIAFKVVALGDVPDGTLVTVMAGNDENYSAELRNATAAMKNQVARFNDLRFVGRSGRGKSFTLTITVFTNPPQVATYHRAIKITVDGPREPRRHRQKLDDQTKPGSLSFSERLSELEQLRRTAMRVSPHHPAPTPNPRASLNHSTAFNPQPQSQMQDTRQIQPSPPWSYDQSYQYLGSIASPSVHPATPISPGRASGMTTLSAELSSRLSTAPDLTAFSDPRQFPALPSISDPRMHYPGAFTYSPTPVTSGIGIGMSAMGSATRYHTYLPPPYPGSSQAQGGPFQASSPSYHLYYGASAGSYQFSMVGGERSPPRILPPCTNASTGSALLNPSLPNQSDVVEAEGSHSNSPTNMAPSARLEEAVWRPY
As for AGGCCGCCTACAGGATGTTGGAAACCACAGGGCCCG, the ETS1 binding intensity turned out to be 29100.

Take CATAGGAAGTGCTCAGCTCTCCTCCACCGCAAGTTT: the ETS1 binding intensity was 2190.

Regarding ATCTTGGCCCATATCCTGTGGTGTTCTGCTAGAGGT, the ETS1 binding intensity was found to be 843.

Consider GAAATCCATCACGGATGTGGGCTTTTTGCTCTCATT, for which the ETS1 binding intensity is 1620.

With CTGCTGCTTTTAGGATGTGGTTTTATTATTGTCGGG, the ETS1 binding intensity came to 4960.

Consider ATGTTTGGGGCCGGAAGTGGGTTGGAGGTGTGGCGG, for which the ETS1 binding intensity came to 23800.

As for CACTTCCCGTGGGAGGATCTTGGGCTGCGGCTAGGG, the ETS1 binding intensity amounted to 802.

Regarding AGTTTCTTCTTTCCGGTGGGTTTGTGGTCTTGCTGA, the ETS1 binding intensity was 2990.

For CCTCGCCCCCTTCCGCACCCACCCCACCGCGCTCCG, the ETS1 binding intensity is 786.

In the case of TCCAGTGCCGCCGCCGGAAAACCGCAGCGGCGGCGG, the ETS1 binding intensity was determined as 4530.

Consider GAAGCCAGGAAATGGTGCGTGTGCGGGGCCGGGCGC, for which the ETS1 binding intensity came out at 1010.

For the sequence ACGAGGTTGGCCTCATCCGGTGGTTTTCGCAGCACG, the ETS1 binding intensity came to 1280.

In the case of AGGGTTGGGGAGGATGTTGTGGTTATTATTGACATA, the ETS1 binding intensity worked out at 4990.

With TTCAGGTGACTTCCGGCCGGACCGCTGAGGACGCGG, the ETS1 binding intensity is 9520.

For CCCCGCGGAACTCTGGCACAGTCAGCTGACCGCAGA, the ETS1 binding intensity was 2000.

With AGGGAAGCAGGAAGTGACTGCGGGAGTGGAGCCGGC, the ETS1 binding intensity turned out to be 3540.

As for GCTTGTCTTCCGGTTTCGTCGCCGCCGCAGGCGCAC, the ETS1 binding intensity was determined as 1880.

Turning to GCCTGCAGCTTCTTCCTGTGGCTTCTGCATCTCAGG, the ETS1 binding intensity was determined as 3930.

Regarding TACCTACATCCTGCCACCACCCGAGGGGACCGCAAG, the ETS1 binding intensity is 974.

As for TCCCCTCTCCCCATCCGCCCGAGACCACAGCCACTC, the ETS1 binding intensity worked out at 495.

Consider AAGGCAAACAGGAAATCATAACCACAAACCAGGAAC, for which the ETS1 binding intensity is 25500.

Consider AGGCAGCACAGGAAGTTATAACCACATGTACACTTG, for which the ETS1 binding intensity was found to be 11900.

In the case of CTCTTTCACAAAGGAAATGGAAACCACAAAGAGGAC, the ETS1 binding intensity amounted to 14700.

As to CCGATGGCGGCGGAACTGTGGTCAGGGCTGCCCTGA, the ETS1 binding intensity was 510.

Turning to CCGTACTTCCGCTTTACTCAGATTTTGGACCGCGGG, the ETS1 binding intensity stood at 1780.

Turning to CACTTCCTATCGCTACATAACAAATTACCACAGACT, the ETS1 binding intensity is 642.

For the sequence AGAACAGCAGGAAATAAATACCCACCTCAGGACTGC, the ETS1 binding intensity came out at 1050.

Regarding ACAGAGCAGGAAGCAGCCCTCACCACAGATGAAGCA, the ETS1 binding intensity was found to be 1210.

Consider GAGAACTTCCGGTGCGCTCCCCGGGACTGCGGTCCC, for which the ETS1 binding intensity came to 4920.

Take AAAGTAGGTCCGGTCCGCGGGTGCGGTCGGGCATGC: the ETS1 binding intensity was 545.

On to CCCAATTTCCTTTGCTCTGCTGTCTGCCAACCGCAA, for which the ETS1 binding intensity came to 491.

With CATCCAGGACGGAAACAGCATCCCCACCGCGGGAGC, the ETS1 binding intensity was 852.

TGTGGAGACAGGAAGCACTAACCTCAAACCTCTTTC: the ETS1 binding intensity amounted to 8830.

AGCTCAATTTCCTGGCGTGTAACATGGCCACAAGGG: the ETS1 binding intensity turned out to be 595.

For CCAGAGCACATCCTACACGCACCACAACCTGAAAAC, the ETS1 binding intensity is 396.

On to GGAGGGGAGCAGGAAGCTGAGGTTTTGTGAGTCAGA, for which the ETS1 binding intensity amounted to 2490.

As to TCTGGCTTCCTGTCTTAATAGGGCTTTGTGGTGTGC, the ETS1 binding intensity was 1080.

For ACCATATCCTGAGAATGAACCATGTGGTGGATGCAC, the ETS1 binding intensity was 487.

Turning to CCTGCCTGAGGCAGGAAGCCGCAGCTGAGGGACGGC, the ETS1 binding intensity is 5390.

Consider CCCACTCCACTTCCGCCACCGCCGCAGCCGCCGCTG, for which the ETS1 binding intensity was 1420.

The next experiment has as its target RUNX1 (UniProt Q01196). The experiment is described as follows: RUNX1 binding intensity (PBM fluorescence) in presence of ETS1, normalised to RUNX1-only experiment (arbitrary fluorescence units); higher = stronger binding. Particulars: RUNX1 concentration 2 nM; ETS1 concentration 25 nM. The method, then: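 Cooperative gcPBM on 36-bp genomic probes with neighbouring ETS1 and RUNX1 sites. Recombinant human RUNX1 (2 nM) was incubated alone or with ETS1 (25 nM) and detected with anti-RUNX1 antibody plus Alexa488 secondary. Values are medians over 4 replicate spots; the RUNX1+ETS1 data were normalised to the RUNX1-only data. The probes sit in constant array flanks that are not printed.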
AGGCCGCCTACAGGATGTTGGAAACCACAGGGCCCG: the RUNX1 binding intensity was determined as 2660.

On to CATAGGAAGTGCTCAGCTCTCCTCCACCGCAAGTTT, for which the RUNX1 binding intensity worked out at 879.

Regarding ATCTTGGCCCATATCCTGTGGTGTTCTGCTAGAGGT, the RUNX1 binding intensity worked out at 1290.

Consider GAAATCCATCACGGATGTGGGCTTTTTGCTCTCATT, for which the RUNX1 binding intensity was found to be 1010.

For the sequence CTGCTGCTTTTAGGATGTGGTTTTATTATTGTCGGG, the RUNX1 binding intensity stood at 1340.

As for ATGTTTGGGGCCGGAAGTGGGTTGGAGGTGTGGCGG, the RUNX1 binding intensity came out at 2830.

As to CACTTCCCGTGGGAGGATCTTGGGCTGCGGCTAGGG, the RUNX1 binding intensity is 1850.

With AGTTTCTTCTTTCCGGTGGGTTTGTGGTCTTGCTGA, the RUNX1 binding intensity was determined as 2770.

For the sequence CCTCGCCCCCTTCCGCACCCACCCCACCGCGCTCCG, the RUNX1 binding intensity is 2360.

For the sequence TCCAGTGCCGCCGCCGGAAAACCGCAGCGGCGGCGG, the RUNX1 binding intensity turned out to be 10200.

For the sequence GAAGCCAGGAAATGGTGCGTGTGCGGGGCCGGGCGC, the RUNX1 binding intensity came to 935.

ACGAGGTTGGCCTCATCCGGTGGTTTTCGCAGCACG: the RUNX1 binding intensity was determined as 1710.

For the sequence AGGGTTGGGGAGGATGTTGTGGTTATTATTGACATA, the RUNX1 binding intensity was found to be 2840.

Turning to TTCAGGTGACTTCCGGCCGGACCGCTGAGGACGCGG, the RUNX1 binding intensity came out at 1630.

On to CCCCGCGGAACTCTGGCACAGTCAGCTGACCGCAGA, for which the RUNX1 binding intensity came to 1440.

As to AGGGAAGCAGGAAGTGACTGCGGGAGTGGAGCCGGC, the RUNX1 binding intensity is 1080.

Take GCTTGTCTTCCGGTTTCGTCGCCGCCGCAGGCGCAC: the RUNX1 binding intensity was 1780.

With GCCTGCAGCTTCTTCCTGTGGCTTCTGCATCTCAGG, the RUNX1 binding intensity turned out to be 1320.

Turning to TACCTACATCCTGCCACCACCCGAGGGGACCGCAAG, the RUNX1 binding intensity came out at 2810.

On to TCCCCTCTCCCCATCCGCCCGAGACCACAGCCACTC, for which the RUNX1 binding intensity was 1570.

As for AAGGCAAACAGGAAATCATAACCACAAACCAGGAAC, the RUNX1 binding intensity was determined as 21700.

Consider AGGCAGCACAGGAAGTTATAACCACATGTACACTTG, for which the RUNX1 binding intensity came to 1960.

Take CTCTTTCACAAAGGAAATGGAAACCACAAAGAGGAC: the RUNX1 binding intensity was 3930.

Turning to CCGATGGCGGCGGAACTGTGGTCAGGGCTGCCCTGA, the RUNX1 binding intensity is 921.

For CCGTACTTCCGCTTTACTCAGATTTTGGACCGCGGG, the RUNX1 binding intensity turned out to be 3640.

Regarding CACTTCCTATCGCTACATAACAAATTACCACAGACT, the RUNX1 binding intensity is 6310.

As for AGAACAGCAGGAAATAAATACCCACCTCAGGACTGC, the RUNX1 binding intensity was 887.

Consider ACAGAGCAGGAAGCAGCCCTCACCACAGATGAAGCA, for which the RUNX1 binding intensity worked out at 1360.

Take GAGAACTTCCGGTGCGCTCCCCGGGACTGCGGTCCC: the RUNX1 binding intensity was 2780.

In the case of AAAGTAGGTCCGGTCCGCGGGTGCGGTCGGGCATGC, the RUNX1 binding intensity was 878.

As to CCCAATTTCCTTTGCTCTGCTGTCTGCCAACCGCAA, the RUNX1 binding intensity was determined as 4340.

Regarding CATCCAGGACGGAAACAGCATCCCCACCGCGGGAGC, the RUNX1 binding intensity amounted to 1080.

Turning to TGTGGAGACAGGAAGCACTAACCTCAAACCTCTTTC, the RUNX1 binding intensity is 1770.

With AGCTCAATTTCCTGGCGTGTAACATGGCCACAAGGG, the RUNX1 binding intensity was found to be 1390.

In the case of CCAGAGCACATCCTACACGCACCACAACCTGAAAAC, the RUNX1 binding intensity was 1470.

As for GGAGGGGAGCAGGAAGCTGAGGTTTTGTGAGTCAGA, the RUNX1 binding intensity worked out at 1070.

As for TCTGGCTTCCTGTCTTAATAGGGCTTTGTGGTGTGC, the RUNX1 binding intensity stood at 2040.

For the sequence ACCATATCCTGAGAATGAACCATGTGGTGGATGCAC, the RUNX1 binding intensity was found to be 1270.

Regarding CCTGCCTGAGGCAGGAAGCCGCAGCTGAGGGACGGC, the RUNX1 binding intensity was determined as 1280.

CCCACTCCACTTCCGCCACCGCCGCAGCCGCCGCTG: the RUNX1 binding intensity was found to be 5930.

The record behind these values is the supplement of paper PMC10681739.
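Throughout, for RUNX1 binding intensity (PBM fluorescence) in presence of ETS1, normalised to RUNX1-only experiment: Full-length recombinant human ETS1 or RUNX1 bound to double-stranded 36-bp genomic probes on microarrays, detected by protein-specific primary antibody and Alexa488 secondary, spot fluorescence as median of four replicate spots.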
